What all share (experiment): DAPPL (digital affinity profiling via proximity ligation, sequencing); 10 mM Tris-HCl pH 7.5, 50 mM NaCl, 1 mM DTT, 4% glycerol, room temperature, 30 min; GST-TFs on glutathione beads, 16-mer random dsDNA library, 0.1% formaldehyde crosslink after washing; high values mean tight binding
One test deals with T1, ELK1 (Homo sapiens, UniProt P19419 1-428).
T1 sequence: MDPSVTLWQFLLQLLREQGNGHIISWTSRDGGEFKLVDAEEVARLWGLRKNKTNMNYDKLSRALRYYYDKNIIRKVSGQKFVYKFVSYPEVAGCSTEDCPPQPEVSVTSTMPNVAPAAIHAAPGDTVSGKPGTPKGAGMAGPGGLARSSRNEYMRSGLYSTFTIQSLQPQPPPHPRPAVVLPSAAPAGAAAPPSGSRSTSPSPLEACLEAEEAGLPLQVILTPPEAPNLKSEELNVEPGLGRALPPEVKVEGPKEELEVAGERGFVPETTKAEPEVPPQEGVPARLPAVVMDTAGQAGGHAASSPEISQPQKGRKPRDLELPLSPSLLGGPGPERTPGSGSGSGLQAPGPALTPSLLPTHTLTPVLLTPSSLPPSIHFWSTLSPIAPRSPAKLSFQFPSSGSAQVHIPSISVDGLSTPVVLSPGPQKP
As to conditions: protein: recombinant; tags: N-terminal GST; dsDNA, one strand shown. An outline of the steps:
(§1)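 Human transcription factors carrying a GST fusion were produced in yeast, bound to glutathione beads, tagged with DNA barcodes and pooled together with a tag-only sample. Each pool was held with 200 nmole of a random double-stranded 16-mer DNA library in Tris/NaCl/DTT/glycerol buffer for 30 min at room temperature, then washed, crosslinked in 0.1% formaldehyde, proximity-ligated with BsaI/T4 ligase (1 h, 37 °C), PCR-amplified and sequenced on an Illumina NextSeq500. Binding signal is the read frequency of each hexamer for a given factor divided by its frequency in the tag-only sample.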

The target in a further test is T2, GABPA (Homo sapiens, UniProt Q06546 1-454).
T2 sequence: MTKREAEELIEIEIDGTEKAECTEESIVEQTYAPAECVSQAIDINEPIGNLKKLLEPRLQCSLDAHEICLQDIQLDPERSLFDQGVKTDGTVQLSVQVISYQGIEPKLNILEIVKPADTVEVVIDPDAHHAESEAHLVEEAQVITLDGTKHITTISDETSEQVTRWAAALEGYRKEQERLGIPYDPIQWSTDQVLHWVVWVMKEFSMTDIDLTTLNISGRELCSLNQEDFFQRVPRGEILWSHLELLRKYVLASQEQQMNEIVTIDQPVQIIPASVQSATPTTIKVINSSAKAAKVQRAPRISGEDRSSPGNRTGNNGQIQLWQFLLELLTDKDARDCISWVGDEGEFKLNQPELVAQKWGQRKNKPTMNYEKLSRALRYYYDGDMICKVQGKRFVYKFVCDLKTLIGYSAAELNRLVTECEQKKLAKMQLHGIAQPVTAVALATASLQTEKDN
Conditions: protein: recombinant; tags: N-terminal GST; dsDNA, one strand shown. The gist of the method:
as §1

The target of another test is ELF1 (Homo sapiens, UniProt P32519 1-619). As to conditions: protein: recombinant; tags: N-terminal GST; dsDNA, one strand shown. The gist of the method: as §1
Chain of ELF1 (P32519 whole entry): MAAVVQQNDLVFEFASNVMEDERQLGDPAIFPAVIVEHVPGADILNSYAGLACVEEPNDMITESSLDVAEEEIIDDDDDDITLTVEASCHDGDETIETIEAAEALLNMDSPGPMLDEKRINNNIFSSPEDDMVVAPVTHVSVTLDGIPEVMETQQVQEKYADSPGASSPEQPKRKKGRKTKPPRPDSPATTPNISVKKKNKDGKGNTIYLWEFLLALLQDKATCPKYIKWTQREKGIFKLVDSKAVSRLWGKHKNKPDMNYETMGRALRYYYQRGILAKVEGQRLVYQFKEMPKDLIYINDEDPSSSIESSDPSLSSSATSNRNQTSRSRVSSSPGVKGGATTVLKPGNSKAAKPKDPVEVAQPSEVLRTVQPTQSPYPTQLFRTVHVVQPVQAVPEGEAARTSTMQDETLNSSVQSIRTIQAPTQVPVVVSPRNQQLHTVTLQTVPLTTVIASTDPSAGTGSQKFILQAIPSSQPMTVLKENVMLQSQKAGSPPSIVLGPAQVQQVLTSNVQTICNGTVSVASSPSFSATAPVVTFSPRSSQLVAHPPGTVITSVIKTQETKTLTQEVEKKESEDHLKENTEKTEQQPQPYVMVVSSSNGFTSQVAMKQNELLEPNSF
For a further test, the target named is SPIB (Homo sapiens, UniProt Q01892 1-262). Conditions: protein: recombinant; tags: N-terminal GST; dsDNA, one strand shown. An outline of the steps:
as §1

Another test has as its target T3, ELK3 (Homo sapiens, UniProt P41970 1-407).
T3 sequence: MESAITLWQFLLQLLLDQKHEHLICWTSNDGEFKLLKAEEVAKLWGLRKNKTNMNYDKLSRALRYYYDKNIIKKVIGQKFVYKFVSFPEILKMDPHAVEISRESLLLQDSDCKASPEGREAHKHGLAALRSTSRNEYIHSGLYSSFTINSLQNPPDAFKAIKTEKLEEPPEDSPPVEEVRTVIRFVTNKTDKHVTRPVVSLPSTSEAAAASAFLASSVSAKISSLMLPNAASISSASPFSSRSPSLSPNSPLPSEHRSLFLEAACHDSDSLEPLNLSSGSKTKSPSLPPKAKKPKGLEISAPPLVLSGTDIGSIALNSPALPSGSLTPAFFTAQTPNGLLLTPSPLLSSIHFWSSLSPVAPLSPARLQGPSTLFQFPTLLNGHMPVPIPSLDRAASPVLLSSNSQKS
Conditions: protein: recombinant; tags: N-terminal GST; dsDNA, one strand shown. An outline of the steps:
as §1

Another test concerns the target T4, FEV (Homo sapiens, UniProt Q99581 1-238).
T4 sequence: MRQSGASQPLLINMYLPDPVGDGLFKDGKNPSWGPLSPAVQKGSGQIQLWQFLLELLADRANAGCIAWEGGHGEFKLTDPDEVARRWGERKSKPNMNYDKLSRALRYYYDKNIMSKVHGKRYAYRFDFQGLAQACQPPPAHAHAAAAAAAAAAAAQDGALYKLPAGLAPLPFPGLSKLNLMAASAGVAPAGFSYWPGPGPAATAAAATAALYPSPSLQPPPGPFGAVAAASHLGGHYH
Conditions: protein: recombinant; tags: N-terminal GST; dsDNA, one strand shown. The gist of the method:
as §1

The target of a further test is HSF1 (Homo sapiens, UniProt Q00613 1-529). As to conditions: protein: recombinant; tags: N-terminal GST; chain copies: 3; dsDNA, one strand shown. The gist of the method:
as §1

A further test has as its target T5, SPIC (Homo sapiens, UniProt Q8N5J4 1-248).
T5 sequence: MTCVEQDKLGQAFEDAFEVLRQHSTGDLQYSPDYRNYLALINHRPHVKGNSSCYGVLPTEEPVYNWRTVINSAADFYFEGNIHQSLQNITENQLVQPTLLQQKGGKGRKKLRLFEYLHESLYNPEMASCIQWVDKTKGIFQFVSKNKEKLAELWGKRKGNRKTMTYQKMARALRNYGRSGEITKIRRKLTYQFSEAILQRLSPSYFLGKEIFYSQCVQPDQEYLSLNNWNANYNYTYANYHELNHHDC
Conditions: protein: recombinant; tags: N-terminal GST; dsDNA, one strand shown. The gist of the method: as §1

The next test deals with T6, ELK4 (Homo sapiens, UniProt P28324-2 1-405).
T6 sequence: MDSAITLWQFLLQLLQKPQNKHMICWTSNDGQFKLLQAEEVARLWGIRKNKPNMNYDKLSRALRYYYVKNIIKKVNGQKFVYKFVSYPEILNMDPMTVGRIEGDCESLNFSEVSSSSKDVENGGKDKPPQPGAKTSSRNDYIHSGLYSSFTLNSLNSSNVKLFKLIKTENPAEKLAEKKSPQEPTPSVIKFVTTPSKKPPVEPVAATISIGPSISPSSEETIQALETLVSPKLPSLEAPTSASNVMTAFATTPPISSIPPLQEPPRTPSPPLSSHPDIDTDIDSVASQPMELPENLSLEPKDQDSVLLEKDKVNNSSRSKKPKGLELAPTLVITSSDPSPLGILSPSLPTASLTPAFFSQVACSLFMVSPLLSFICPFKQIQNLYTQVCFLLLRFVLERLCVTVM
As to conditions: protein: recombinant; tags: N-terminal GST; dsDNA, one strand shown. An outline of the steps:
as §1

For another test, the target named is CRX (Homo sapiens, UniProt O43186 1-299). Conditions: protein: recombinant; tags: N-terminal GST; dsDNA, one strand shown. An outline of the steps:
as §1

The target of a further test is T7, ERF (Homo sapiens, UniProt P50548 1-548).
T7 sequence: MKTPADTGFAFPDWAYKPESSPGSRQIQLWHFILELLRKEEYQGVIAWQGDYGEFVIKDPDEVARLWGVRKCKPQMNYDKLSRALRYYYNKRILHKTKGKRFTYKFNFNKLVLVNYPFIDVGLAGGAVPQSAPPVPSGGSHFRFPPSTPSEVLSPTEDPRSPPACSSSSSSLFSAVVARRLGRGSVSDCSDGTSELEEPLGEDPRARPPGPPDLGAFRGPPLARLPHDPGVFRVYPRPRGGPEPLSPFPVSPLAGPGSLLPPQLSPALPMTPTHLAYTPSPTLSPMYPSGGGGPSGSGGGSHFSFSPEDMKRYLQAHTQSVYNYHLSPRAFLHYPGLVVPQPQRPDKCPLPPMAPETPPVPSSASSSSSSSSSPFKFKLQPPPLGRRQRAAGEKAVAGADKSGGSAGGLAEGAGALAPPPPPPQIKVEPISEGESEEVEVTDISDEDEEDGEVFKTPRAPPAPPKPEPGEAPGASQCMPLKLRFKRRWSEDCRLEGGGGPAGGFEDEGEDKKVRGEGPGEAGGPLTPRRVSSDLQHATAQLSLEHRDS
As to conditions: protein: recombinant; tags: N-terminal GST; dsDNA, one strand shown. An outline of the steps: as §1

A further test deals with T8, ETV3L (Homo sapiens, UniProt Q6ZN32 1-361).
T8 sequence: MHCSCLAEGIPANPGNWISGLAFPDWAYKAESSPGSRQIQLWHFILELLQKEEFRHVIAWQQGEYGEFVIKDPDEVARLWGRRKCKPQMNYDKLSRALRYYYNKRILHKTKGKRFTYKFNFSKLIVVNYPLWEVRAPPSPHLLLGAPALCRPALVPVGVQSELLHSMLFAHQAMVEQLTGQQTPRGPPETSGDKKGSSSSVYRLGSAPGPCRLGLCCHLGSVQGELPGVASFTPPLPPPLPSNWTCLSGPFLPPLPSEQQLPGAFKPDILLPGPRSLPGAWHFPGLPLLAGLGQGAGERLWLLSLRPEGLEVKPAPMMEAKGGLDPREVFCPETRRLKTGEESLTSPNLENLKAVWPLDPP
Conditions: protein: recombinant; tags: N-terminal GST; dsDNA, one strand shown. An outline of the steps:
as §1

For another test, the target named is T9, ETS2 (Homo sapiens, UniProt P15036 1-469).
T9 sequence: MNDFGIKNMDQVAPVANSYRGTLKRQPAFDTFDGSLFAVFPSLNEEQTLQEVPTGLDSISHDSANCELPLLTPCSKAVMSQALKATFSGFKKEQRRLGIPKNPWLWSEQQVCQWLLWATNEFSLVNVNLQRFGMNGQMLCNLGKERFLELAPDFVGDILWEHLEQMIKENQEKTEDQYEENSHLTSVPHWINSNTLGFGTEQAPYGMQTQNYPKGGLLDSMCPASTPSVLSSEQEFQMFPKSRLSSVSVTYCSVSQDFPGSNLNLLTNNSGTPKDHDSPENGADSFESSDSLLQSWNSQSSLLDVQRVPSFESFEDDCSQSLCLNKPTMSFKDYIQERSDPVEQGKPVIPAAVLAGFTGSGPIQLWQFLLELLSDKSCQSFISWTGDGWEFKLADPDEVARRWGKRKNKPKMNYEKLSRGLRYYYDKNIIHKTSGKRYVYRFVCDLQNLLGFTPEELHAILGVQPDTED
As to conditions: protein: recombinant; tags: N-terminal GST; dsDNA, one strand shown. The gist of the method: as §1

Another test concerns the target T10, SPDEF (Homo sapiens, UniProt O95238 1-335).
T10 sequence: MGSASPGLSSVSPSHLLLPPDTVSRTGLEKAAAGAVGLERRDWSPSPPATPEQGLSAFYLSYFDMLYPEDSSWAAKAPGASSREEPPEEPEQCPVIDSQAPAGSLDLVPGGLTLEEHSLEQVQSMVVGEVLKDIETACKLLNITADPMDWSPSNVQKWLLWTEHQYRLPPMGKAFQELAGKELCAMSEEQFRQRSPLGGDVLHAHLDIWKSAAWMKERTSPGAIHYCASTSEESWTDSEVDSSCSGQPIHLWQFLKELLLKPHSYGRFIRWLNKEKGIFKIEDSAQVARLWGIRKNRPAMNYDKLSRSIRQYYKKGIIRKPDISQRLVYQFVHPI
Conditions: protein: recombinant; tags: N-terminal GST; dsDNA, one strand shown. The gist of the method:
as §1

The target in another test is T11, ETV7 (Homo sapiens, UniProt Q9Y603 1-341).
T11 sequence: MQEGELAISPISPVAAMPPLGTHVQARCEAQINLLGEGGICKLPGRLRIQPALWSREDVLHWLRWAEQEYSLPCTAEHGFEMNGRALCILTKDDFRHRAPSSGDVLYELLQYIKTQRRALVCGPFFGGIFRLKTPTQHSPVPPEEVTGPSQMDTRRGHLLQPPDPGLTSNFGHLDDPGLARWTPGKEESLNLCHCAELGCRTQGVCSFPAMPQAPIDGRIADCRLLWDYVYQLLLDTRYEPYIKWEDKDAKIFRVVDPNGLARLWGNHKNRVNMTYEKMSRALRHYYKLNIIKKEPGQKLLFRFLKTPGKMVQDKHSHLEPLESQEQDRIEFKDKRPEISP
As to conditions: protein: recombinant; tags: N-terminal GST; dsDNA, one strand shown. The gist of the method: as §1

In a further test the target is T12, ETV3 (Homo sapiens, UniProt P41162-2 1-143).
T12 sequence: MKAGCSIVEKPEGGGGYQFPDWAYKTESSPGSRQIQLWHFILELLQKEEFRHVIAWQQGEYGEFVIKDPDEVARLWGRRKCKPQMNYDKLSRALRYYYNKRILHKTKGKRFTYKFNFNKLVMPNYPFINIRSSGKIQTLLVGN
As to conditions: protein: recombinant; tags: N-terminal GST; dsDNA, one strand shown. The gist of the method:
as §1

Chain of HSF1 (Q00613 whole entry): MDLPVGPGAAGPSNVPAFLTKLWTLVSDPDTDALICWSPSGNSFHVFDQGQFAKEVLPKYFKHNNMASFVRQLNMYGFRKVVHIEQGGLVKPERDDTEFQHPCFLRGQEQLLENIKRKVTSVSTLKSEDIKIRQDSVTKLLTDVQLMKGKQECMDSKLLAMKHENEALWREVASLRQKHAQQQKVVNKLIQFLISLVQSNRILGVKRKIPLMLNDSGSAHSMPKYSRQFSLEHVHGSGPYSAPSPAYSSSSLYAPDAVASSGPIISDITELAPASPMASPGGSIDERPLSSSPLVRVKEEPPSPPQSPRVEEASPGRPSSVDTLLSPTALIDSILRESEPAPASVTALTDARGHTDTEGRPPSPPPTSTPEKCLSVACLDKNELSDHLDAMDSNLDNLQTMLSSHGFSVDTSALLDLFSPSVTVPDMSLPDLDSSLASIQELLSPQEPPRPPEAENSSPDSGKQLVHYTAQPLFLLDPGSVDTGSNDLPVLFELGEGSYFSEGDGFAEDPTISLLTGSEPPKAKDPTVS
Chain of SPIB (Q01892 whole entry): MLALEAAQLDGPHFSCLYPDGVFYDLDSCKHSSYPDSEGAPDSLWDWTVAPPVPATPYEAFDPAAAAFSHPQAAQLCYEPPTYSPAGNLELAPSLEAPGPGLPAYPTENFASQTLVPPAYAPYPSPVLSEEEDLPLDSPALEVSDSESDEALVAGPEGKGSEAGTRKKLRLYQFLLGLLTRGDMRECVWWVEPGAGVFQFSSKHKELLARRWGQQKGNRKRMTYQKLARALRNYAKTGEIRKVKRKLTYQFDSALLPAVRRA
Chain of CRX (O43186 whole entry): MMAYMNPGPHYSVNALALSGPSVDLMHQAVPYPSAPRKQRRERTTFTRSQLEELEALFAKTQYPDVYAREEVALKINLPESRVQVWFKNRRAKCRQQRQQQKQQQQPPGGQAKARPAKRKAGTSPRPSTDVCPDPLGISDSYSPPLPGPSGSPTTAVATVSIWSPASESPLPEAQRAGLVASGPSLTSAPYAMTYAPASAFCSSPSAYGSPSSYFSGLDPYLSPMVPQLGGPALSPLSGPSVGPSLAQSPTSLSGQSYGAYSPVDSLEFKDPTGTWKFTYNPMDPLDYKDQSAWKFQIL

For the sequence TCGCAT, the binding signal in the test with ELK1 is 1.06 fold enrichment (6-mer frequency, TF over GST control); with GABPA it was 1.02 fold enrichment (6-mer frequency, TF over GST control); with ELF1, 1.04 fold enrichment (6-mer frequency, TF over GST control); with SPIB, 1.06 fold enrichment (6-mer frequency, TF over GST control); with ELK3, 1.01 fold enrichment (6-mer frequency, TF over GST control); with FEV, 1.08 fold enrichment (6-mer frequency, TF over GST control). The binding signal was 1.04 fold enrichment (6-mer frequency, TF over GST control) with HSF1; 1.02 fold enrichment (6-mer frequency, TF over GST control) with SPIC; 1.08 fold enrichment (6-mer frequency, TF over GST control) with ELK4; 1.15 fold enrichment (6-mer frequency, TF over GST control) with CRX; 1.07 fold enrichment (6-mer frequency, TF over GST control) in the test with ERF; 1.03 fold enrichment (6-mer frequency, TF over GST control) in the test with ETV3L. The binding signal in the test with ETS2 is 1.04 fold enrichment (6-mer frequency, TF over GST control); with SPDEF, 1.03 fold enrichment (6-mer frequency, TF over GST control); with ETV7, 1.01 fold enrichment (6-mer frequency, TF over GST control); with ETV3 it was 1.03 fold enrichment (6-mer frequency, TF over GST control).
With TCCAGT, the binding signal in the test with HSF1 was 1.01 fold enrichment (6-mer frequency, TF over GST control).

(Values after publication PMC7862700, “An all-to-all approach to the identification of sequence-specific readers for epigenetic DNA modifications on cytosine”.)
